Screening data (PubChem)
The full list was thinned out, with hits kept by preference.
IDE exosite inh: insulin-degrading enzyme (human) exo-site inhibition; P14735; purified IDE, FL-6b probe fluorescence polarization; stronger effect = lower value; AID 1259349; 6.3% of 17,000 active; z-score at 20 µM;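 active = z-score of -3 or lower, meaning strong loss of probe binding signal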;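 note: His-tagged human IDE residues 42-1019 made in E. coli with 30 nM FL-6b probe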
Starred values were filed as active, the others as inactive; ! = not active in a repeat.

SMILES	IDE exosite inh
CCCC#Cc1ccc([C@@H]2[C@H]3CN(S(C)(=O)=O)CCCCN3[C@H]2CO)cc1	0.53
O=C1CCCc2cnnn2COC[C@H](Cc2ccccc2)N1	1.3
CCCC#Cc1ccc([C@H]2[C@@H](CO)N3C(=O)CN(S(=O)(=O)c4ccccc4C)C[C@H]23)cc1	-1.7
COCC(=O)N1[C@H](C#N)[C@H](c2ccccc2-c2ccccc2)[C@H]1CO	2.7
COc1ccccc1S(=O)(=O)N(C)C[C@H]1OCc2ccccc2-c2ccccc2C(=O)N([C@@H](C)CO)C[C@@H]1C	-1.5
O=C(CC1CC1)N1CC(=O)N2[C@@H](CO)[C@H](c3ccc(-c4cccnc4)cc3)[C@@H]2C1	2.9
CO[C@@H]1CN(C)C(=O)c2ccc(NS(=O)(=O)CC(F)(F)F)cc2OC[C@H](C)N(C(=O)NC(C)C)C[C@H]1C	-0.45
OC[C@@H]1[C@H](c2ccc(C#Cc3ccccc3)cc2)[C@@H]2CN(CC3CCOCC3)CCCCN12	-3.9*
Cn1cnc(S(=O)(=O)N2CCCCN3[C@H](CO)[C@H](c4ccc(-c5cccc(F)c5)cc4)[C@@H]3C2)c1	2.5
COC(=O)C[C@@H]1C[C@H]2c3cc(N)ccc3O[C@H]2[C@@H](CO)O1	-0.54
COCC#Cc1ccc([C@H]2[C@H]3CN(C(=O)c4ccncc4)CC(=O)N3[C@H]2CO)cc1	-0.81
COc1ccccc1C#Cc1ccc([C@@H]2[C@@H](CO)N3CCCCN(C(=O)C4CCC4)C[C@@H]23)cc1	-9*
OC[C@H]1[C@H](c2ccc(/C=C/c3ccccc3)cc2)[C@@H]2CN(Cc3ccncc3)CCCCN12	-4.5*
O=C(c1ccc(F)cc1)N1CCCCN2[C@H](C1)[C@H](c1ccc(/C=C/c3ccccc3)cc1)[C@@H]2CO	5.3
COCC#Cc1ccc([C@H]2[C@@H](CO)N3CCCCN(C(=O)NC4CCCC4)C[C@@H]23)cc1	-1.2
Cc1noc(C)c1NC(=O)N1C[C@H](O)COC[C@H]2O[C@H](CC(=O)N[C@@H]3CCN(Cc4ccccc4)C3)CC[C@@H]21	-0.15
COCC(=O)N1CCCCN2[C@H](CO)[C@@H](c3ccc(C#Cc4ccc(OC)cc4)cc3)[C@H]2C1	1.7
CCCC#Cc1ccc([C@@H]2[C@H]3CN(S(=O)(=O)Cc4ccccc4)CC(=O)N3[C@H]2CO)cc1	4.6
O=C(C[C@@H]1CC[C@H]2[C@@H](COC[C@@H](O)CN2CC2CCOCC2)O1)NCC1CCCCC1	1.1
COc1ccc(-c2ccc([C@H]3[C@H]4CN(C(=O)C5CC5)CC(=O)N4[C@H]3CO)cc2)cc1	-0.25
CO[C@@H]1CN(C)C(=O)c2cc(NS(=O)(=O)c3ccc(Cl)cc3)ccc2OC[C@@H](C)N(C(=O)NC(C)C)C[C@@H]1C	2.3
COCC(=O)N1CCCCN2[C@@H](CO)[C@@H](c3ccc(C#Cc4ccc(OC)cc4)cc3)[C@@H]2C1	0.57
C/C=C/c1ccc([C@@H]2[C@H]3CN(Cc4ccc(C)cc4)CC(=O)N3[C@H]2CO)cc1	2
CN(C)C(=O)c1ccc(-c2ccc(C3[C@@H]4CN(S(=O)(=O)Cc5ccccc5)C[C@H]3N4)cc2)cc1 (stereo not given in full)	-4.2*
O=C(NC[C@@H]1[C@H](c2ccccc2)[C@@H](CO)N1C(=O)Cc1ccncc1)C1CCC1	-0.97
SMILES	IDE exosite inh
CS(=O)(=O)N1Cc2cc(C(=O)NCC3CC3)nc(-c3cccc(-c4cncnc4)c3)c2[C@@H]1CCO	0.37
COc1ccc(S(=O)(=O)N(C)C[C@H]2OCCCC[C@H](C)Oc3ccc(NC(=O)Cc4ccccc4)cc3C(=O)N([C@@H](C)CO)C[C@@H]2C)cc1	-0.35
CO[C@H]1CN(C)C(=O)c2ccc(NC(C)=O)cc2OC[C@@H](C)N(C(=O)c2cnccn2)C[C@H]1C	0.71
C/C=C/c1ccc([C@H]2[C@H](CO)N3C(=O)CN(C(=O)NC4CCCCC4)C[C@@H]23)cc1	-0.68
Cc1ccccc1-c1ccc([C@H]2[C@@H](CO)N3CCCCN(C(=O)NC4CCCC4)C[C@@H]23)cc1	-19*
CC=Cc1ccc2n(c1=O)C[C@H]1[C@H](CO)[C@@H](C(=O)NCc3cccc(OC)c3)N[C@@H]21 (mixture of isomers)	0.2
O=C(c1ccncc1)N1CCCCN2[C@H](CO)[C@@H](c3ccc(-c4ccccc4)cc3)[C@@H]2C1	0.82
COCC#Cc1ccc([C@H]2[C@H](CO)N3CCCCN(S(=O)(=O)c4ccccc4F)C[C@@H]23)cc1	1.1
O=C(C1CCC1)N1CC(=O)N2[C@@H](CO)[C@@H](c3ccc(C#CCc4ccccc4)cc3)[C@@H]2C1	-3.3*
OC[C@@H]1[C@@H](c2ccc(C#Cc3ccccc3)cc2)[C@@H]2CN(Cc3cncnc3)CCCCN12	-6.4*
C/C=C/c1ccc([C@H]2[C@H](CO)N3C(=O)CN(C(=O)Cc4cccnc4)C[C@@H]23)cc1	2.1
O=C(C1CC1)N1CC(=O)N2[C@H](CO)[C@H](c3ccc(C#Cc4cccc(F)c4)cc3)[C@H]2C1	-9.6*
O=C(C1CCOCC1)N1CC(=O)N2[C@H](CO)[C@@H](c3ccc(C#Cc4cccc(F)c4)cc3)[C@H]2C1	-4.4*
O=C(c1ccccc1F)N1CC(=O)N2[C@H](C1)[C@@H](c1ccc(-c3ccccc3)cc1)[C@@H]2CO	-3.2*
Fc1ccccc1-c1ccc(C2[C@H]3CNC[C@@H]2N3CC2CC2)cc1 (stereo not given in full)	2
Cc1cccc(-c2ccc([C@H]3[C@@H](CO)N4CCCCN(S(=O)(=O)c5ccccc5C)C[C@@H]34)cc2)c1	3.6
COc1ccccc1-c1ccc([C@@H]2[C@H](C#N)N(C(=O)CN(C)C)[C@H]2CO)cc1	-5.1*
O=C(Nc1cc(F)ccc1F)N1CC(=O)N2[C@H](CO)[C@@H](c3ccc(-c4cccc(F)c4)cc3)[C@H]2C1	1
Cc1cccc(S(=O)(=O)N2[C@@H]3CNC[C@H]2C3c2ccc(-c3cccnc3)cc2)c1 (stereo not given in full)	-0.5
COc1ccccc1C#Cc1ccc([C@@H]2[C@H]3CN(CCC(F)(F)F)CCCCN3[C@H]2CO)cc1	-7.8*
O=C(Nc1cc(F)ccc1F)N1CC(=O)N2[C@@H](CO)[C@@H](c3ccc(-c4cccnc4)cc3)[C@@H]2C1	1.9
COc1ccc2c3c([nH]c2c1)[C@H](CO)NCC31CN(Cc2cc(F)ccc2F)C1	-0.042
COc1ccccc1-c1ccc([C@@H]2[C@H]3CN(C(=O)CN4CCOCC4)CCCCN3[C@H]2CO)cc1	0.61
C/C=C/c1ccc([C@@H]2[C@@H](CO)N(C(C)=O)[C@H]2CN(CC)C(=O)CC)cc1	2
O=S(=O)(c1ccc(Cl)cc1)N1[C@@H]2CNC[C@H]1C2c1ccc(-c2cccc(F)c2)cc1 (stereo not given in full)	2
COc1ccccc1-c1ccc([C@@H]2[C@@H](C#N)N(C(=O)NC3CCCCC3)[C@@H]2CO)cc1	-10*
O=S(=O)(c1cccc(F)c1)N1CC[C@@H]2[C@H]1c1cc(Br)ccc1N[C@@H]2CO	0.88
Cc1cccc(-c2ccc([C@H]3[C@@H](CO)N4C(=O)CN(C(=O)c5ccc6c(c5)OCO6)C[C@@H]34)cc2)c1	-3.1*
COc1ccc2c3c(n(C)c2c1)[C@H](CO)N(CC1CC1)CC31CN(S(=O)(=O)c2cn(C)cn2)C1	-2.1
